This passage reports growth results from PubChem BioAssay (NCI).

Values joined by “and” are separate entries in the source; they are usually repeats but may differ in a detail not shown here. Equal entries are not always repeated. About 83,000 compounds went through this panel and 20% of them were active in at least one assay; those are over-represented in the sample as a whole.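 Note: values are percent growth. 100 is the growth of untreated cells, values between 100 and 0 indicate rising inhibition; between -100 and 0 indicates cell death.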 A number with no mark means an inactive call. Active and inactive are the calls of the source. The calls were made as follows: active = growth percent below 10; inactive = the rest.

This test has as its system MDA-MB-468 breast. The experiment in a line: NCI-60 one-dose screen, 48 h (100 = growth as untreated, 0 = no growth, -100 = all killed). The following applies: 10 µM unless noted.
For `O=C(Nc1ccc(Oc2cccc(Cl)c2)c(Cl)c1)c1cnccn1`, the growth was 0.426% (active).
In the case of `Cc1nn(-c2ccccc2)cc1/C=N/Nc1nc(Nc2ccccc2)nc(Nc2ccc(S(N)(=O)=O)cc2)n1`, the growth is -37.1% (active).
`Cc1cc(=O)n2nc(-c3c[nH]c4ccccc34)sc2n1`: the growth was 88.8%.
The same measure for `O=C(NNc1nc2cc(F)cc(F)c2n2cccc12)c1cccnn1`: -21% (active).
For the molecule `COc1ccc(-c2nc3ccc(Cc4ccc5nc(-c6ccc(OC)cc6)[nH]c5c4)cc3[nH]2)cc1`, the growth was -20.2% (active).
With `Cc1[nH]c2ccc(F)cc2c1CCNC(=O)C1CCN(C(=O)c2ccccc2)CC1`, the growth was 87.7% [25 µM].
On to `COc1ccc(/C=N/OCC(O)CN2CCC(O)CC2)cc1OC1CCCC1` (stereo not given), for which the growth is 117%.
In the case of `CCOC(=O)c1c(NC(=O)c2cccc(C(F)(F)F)c2)sc2c3c(ccc12)OCN(C)C3`, the growth was -67.2% (active).
On to `CN1CCN(c2nc(NCCCNc3ccnc4cc(Cl)ccc34)c3ccccc3n2)CC1`, for which the growth is 54.6%.
`CN(C)Cc1ccc(C(=O)Nc2ccc3ncnc(Nc4ccc(Oc5cccc(F)c5)c(Cl)c4)c3c2)cc1`: the growth is -63% (active).
For `COc1cccc(CNc2c3ccccc3nc3ccccc23)c1`, the growth was 13.6%.
As for `Cc1cc(C)c(NC(=O)c2sc3nc4c(cc3c2N)C(=O)CCC4)c(C)c1`, the growth is -27.2% (active).
Take `CCOP(=O)(NC(c1ccccc1)c1ccccc1)OCC`: the growth was 104%.
As for `O=C(N/N=C/c1ccccc1)C(Oc1ccccc1)c1ccccc1` (stereo not given), the figure is 80.2%.
As for `COc1cc(NCCCCC(C)N)c2nccc(C)c2c1` (stereo not given), the growth was 10.6%.
Regarding `Cc1cc(Cl)c2ccc(N(C)C)cc2n1`, the growth is 94.3%.
Consider `Nc1nc2ccccc2c2c(=O)c3cc(Cl)ccc3sc12`, for which the growth was 21.3%.
Turning to `CC(=O)c1c(O)cc2c3c1OC(C)(C)C1CCC(C)(CC31)O2` (stereo not given), the growth is 85.9%.
As for `Cc1c(Cl)cccc1NC(=O)c1sc2nc3c(cc2c1N)COCC3`, the figure is 17.7%; as for `Cc1nc2cc(Nc3nc(Nc4ccc(F)cc4)nc(N4CCN(C)CC4)n3)ccc2n1Cc1ccccc1`, -32.7% (active); as for `CN1CC=C(c2cc(NC(=O)Nc3ccc(Oc4ccnc(NC(=O)C5CC5)c4)c(F)c3)cc(C(F)(F)F)c2)CC1`, -30.3% (active).
As for `COP(=O)(OC)C(C)(C)CC(=O)CC(C#N)(C#N)C(C#N)C#N`, the figure is 104%.
Regarding `CC(=O)OC[C@]12CC[C@@H]([C@@H](C)c3nnc(-c4ccncc4)o3)[C@@H]1[C@H]1CC[C@@H]3[C@@]4(C)CC[C@H](OC(C)=O)C(C)(C)[C@@H]4CC[C@@]3(C)[C@]1(C)CC2`, the growth is 59%.
Regarding `O=c1cc/c(=N\Nc2ccccc2)c(=O)/c1=N/Nc1ccccc1`, the growth was 106%.
As for `CC(C)Cn1cnc2c(=O)[nH]c(N)nc21`, the growth is 91.6%.
The same measure for `COc1c([C@@H](CC(C)C)OC(C)=O)ccc2c1C(=O)OCc1cc(C)cc(O)c1O2`: 8.08% (active).
For `O=S(=O)(Nc1ccccc1)C1CCCCC1`, the growth was 110% and 107%.
In the case of `CC(=O)OCCC(C)CCC=C(C)C` (stereo not given), the growth was 122%.
With `COc1cc2nc(Nc3cccc(Cl)c3)nc(N)c2cc1OC`, the growth is 26.8%.
With `COc1cc(/C=C/CO)cc(OC)c1O[C@@H]1O[C@H](CO)[C@@H](O)[C@H](O)[C@H]1O`, the growth was 91.9%.
As to `O=c1cc(/C=N\Nc2nc(-c3ccc(Cl)cc3Cl)cs2)c2cc(Cl)ccc2o1`, the growth is 102%.
As to `O=C1C=C(C(O)c2ccc(O)cc2)C(=O)c2ccccc21` (stereo not given), the growth was 111%.
`S=c1ccc2ccccc2[nH]1`: the growth was 98% and 116%.
The same measure for `COc1cccc(-c2nn(-c3ccccc3)cc2-c2ccnc(NCCNC(=O)c3ccccc3)c2)c1`: 47.7%.
For `CC(C)(Sc1cc(C(C)(C)C)c(O)c(C(C)(C)C)c1)Sc1cc(C(C)(C)C)c(OC(=O)CCC(=O)O)c(C(C)(C)C)c1`, the growth was 47.4%.
`O=C1CCCCN1CCCCC#Cc1cccc(C#Cc2cccnc2)c1`: the growth was 73.8%.
As for `Cc1nc2cc(NC(=O)CN3CCN(CCN4C(=O)c5cccc6cccc(c56)C4=O)CC3)ccc2s1`, the figure is 38.2%; as for `Cc1cc(S(=O)(=O)N(C)C)cc(NCC(=O)NC(=O)NCC(C)C)c1C`, 104%; as for `O=C1/C=C/[C@@H](O)[C@@H]2C[C@@H](O)C[C@H]2/C=C/CCC[C@H](CCc2ccc(NC(=S)Nc3ccc4c(c3)C(=O)OC43c4ccc(O)cc4Oc4cc(O)ccc43)cc2)O1`, -17.5% (active).
Turning to `Cc1ccc(N=CNN=C(N)N)cc1`, the growth was 100%.
